# Screening data as filed in PubChem.
# RAD54 inh: inhibitors of human RAD54 branch migration, primary screen, biochemical, fluorescence, single point; DNA repair and recombination protein RAD54-like (Homo sapiens), Q92698; RAD54 Holliday junction branch migration, FAM/BHQ fluorescence; inhibition, % at 10.4 µM; 360,000 compounds, 0.14% hits;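 active = mean normalized replicate activity at least 40 and at least half of replicates scoring 40 or more; inconclusive = only one of the two criteria met; inactive = mean below 40 and under half of replicates reaching 40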;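 also: 0% = median of neutral control wells and 100% = median of positive control wells; inhibitors cause a drop in the FAM fluorescence signal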
# Target sequence (Q92698 whole entry, looked up): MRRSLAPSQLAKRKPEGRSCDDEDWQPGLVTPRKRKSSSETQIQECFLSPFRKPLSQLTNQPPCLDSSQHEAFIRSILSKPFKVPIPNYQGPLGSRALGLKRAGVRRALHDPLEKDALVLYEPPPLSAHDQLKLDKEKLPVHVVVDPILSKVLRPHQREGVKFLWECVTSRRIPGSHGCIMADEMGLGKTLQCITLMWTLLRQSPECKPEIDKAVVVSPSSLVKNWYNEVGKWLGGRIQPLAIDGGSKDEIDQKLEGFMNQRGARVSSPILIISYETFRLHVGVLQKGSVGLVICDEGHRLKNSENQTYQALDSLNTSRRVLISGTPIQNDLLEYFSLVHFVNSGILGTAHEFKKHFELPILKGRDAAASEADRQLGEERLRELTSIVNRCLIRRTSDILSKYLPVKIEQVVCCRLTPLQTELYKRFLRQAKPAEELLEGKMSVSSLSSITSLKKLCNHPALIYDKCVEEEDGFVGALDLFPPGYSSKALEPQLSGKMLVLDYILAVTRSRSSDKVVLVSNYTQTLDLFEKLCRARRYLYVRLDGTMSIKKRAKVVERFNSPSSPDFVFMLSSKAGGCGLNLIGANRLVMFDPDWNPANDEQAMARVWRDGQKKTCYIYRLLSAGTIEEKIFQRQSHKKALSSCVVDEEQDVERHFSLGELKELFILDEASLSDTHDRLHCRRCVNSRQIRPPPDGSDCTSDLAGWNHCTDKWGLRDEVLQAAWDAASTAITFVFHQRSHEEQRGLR
# Glyco luc inh: increase of ERlucT glycosylation luciferase signal, primary screen, N-linked glycosylation inhibitor project, D54 ERlucT cells, luminescence, set 2; D54 ERlucT glycosylation luciferase reporter, 24 h; percent of 100 nM tunicamycin response; reporter increase, % at 12.5 µM; 360,000 compounds, 0.23% hits; AID 588692, 2011;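 active = mean luciferase reporter signal, scaled so untreated is 0 and the glycosylation-blocking control 100, at or above a set limit in every replicate; inconclusive = mean reaches the limit but not every replicate does; inactive = mean below the limit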;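 also: luciferase carries N-glycosylation sites so blocking glycosylation raises the light; 0% = median of neutral control wells and 100% = median of 100 nM tunicamycin wells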
# Myeloid diff 2: induction of myeloid progenitor differentiation, primary screen, cell-based, flow cytometry, MLPCN library | calls only at 10 µM | 360,000 compounds, 1% hits | AID 624256, 2012 | ER-HoxA9 myeloid progenitors, lysozyme-GFP differentiation;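 active = normalized GFP-positive differentiation at or above the plate's own cutoff, the solvent-only control mean plus 3 SD; inconclusive = no clear call, values can overlap the other calls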;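 also: cells exposed to compound for four days before flow analysis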
# Vif inh: HIV Vif self-association inhibitors, primary screen, imaging, HEK293T, single point | inhibition, % at 7.49 µM | AID 602346, 2012 | HEK293T cells, Vif self-association by quenched fluorescence, 24 h | 340,000 compounds, 0.35% hits; in the data active = inhibition above about 50%, passing the limit was not always enough; inconclusive = no clear call, values can overlap the other calls; inactive = below about 31%
# ABCB6 inh MLPCN: ABCB6 transporter inhibitors, primary screen, K562-ABCB6 cells, flow cytometry, MLPCN library; ATP-binding cassette sub-family B member 6 (Homo sapiens), Q9NP58; K562-ABCB6 porphyrin accumulation, 1 h; active compounds read low; fluorescence ratio to DMSO, % at 10 µM; 360,000 compounds, 0.19% hits;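 active = fluorescence ratio to DMSO below 75%, the collection mean minus 3 SD; inconclusive = too few cells collected in the well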;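 also: signal is porphyrin accumulated inside mitochondria; 100% equals median channel fluorescence of DMSO control wells; lower ratio means ABCB6 inhibition with less porphyrin fluorescence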
# Numbers without * were called inactive; i = inactive; ? = inconclusive; nt = no result given; + = active, no number. Shown are actives, neighbours in structure and some others; about 1.6% of the full set was active somewhere.
SMILES,RAD54 inh,Glyco luc inh,Myeloid diff 2,Vif inh,ABCB6 inh MLPCN
Cc1ccc2c(c1)c(C)c(C)n2CC(O)Cn1nc(C)cc1C (stereo unspecified),5,1,i,nt,118
COc1cccc(C(=O)NN2c3ccccc3CCc3ccccc32)c1,11,4,+,-1,99
Oc1ccc(Cl)cc1C=Nc1ccccc1Br,nt,-2,i,-4,99
Cn1nnc2c(C(N)=O)ncn2c1=O,-7,1,+,-7,126
CN(C)C(=O)[C@@H]1[C@@H](CO)[C@@H]2Cn3c(ccc(-c4ccccc4)c3=O)[C@@H]2N1Cc1ccccc1,-8,nt,nt,nt,nt
COc1ccc(C(=O)C=Cc2ccc(OCc3ccccc3)c(OC)c2)cc1OC,-4,51*,i,-14,95
CN(C)c1ccc(C=Nc2ccc(N(C)C)cc2)cc1,3,-12,i,nt,211
N/C(=N\OS(=O)(=O)c1ccc(Br)cc1)c1ccncc1,0,4,i,11,63*
CCOC(=O)CN1C=C(c2ccc3ccccc3n2)C(C[N+](=O)[O-])c2ccccc21 (stereo unspecified),2,1,+,-9,339
CCC(=O)N1CCN(c2cc(C)ccc2C)CC1,-13,2,i,50*,100
Oc1ccc(/C=N/N=C/c2ccc(O)c(O)c2)cc1O,-6,-8,i,72*,105
CC1(C)CC(N2CCN(CCO)CC2)=CC(=S)N1,8,1,+,-2,107
N=c1c(S(=O)(=O)c2ccc(Cl)cc2)cc2c(=O)n3ccccc3nc2n1CCc1ccccc1,-21,50*,i,8,96
COc1ccc(-n2nnnc2SCC(=O)NCCc2ccccc2)cc1OC,nt,-1,i,1,98
Cc1sc2ncnc(SCC(=O)NC(=O)NCc3ccco3)c2c1C,-9,3,+,22,104
C[C@H]1CN([C@@H](C)CO)C(=O)c2cc(-c3cccnc3)cnc2O[C@H]1CN(C)C(=O)C1CCC1,-5,nt,nt,nt,nt
Cc1cccc(NC(=O)CN2C(=O)N/C(=C/c3ccc(C)s3)C2=O)c1,nt,-1,+,-8,146
Cc1ccc2c(c1)cc(CN(C(=O)N1CCOCC1)C1CCCC1)c1nnnn12,nt,40*,nt,-5,98
Cc1cccc(N=Nc2c(O)[nH]c3ccc(Br)cc23)c1,-7,4,i,0,111
CCc1cccc(CC)c1NC(=O)CN1C2CCCC1CC(NC(=O)Nc1cccc(OC)c1)C2 (stereo unspecified),nt,39*,i,0,105
C[C@@H]1CN([C@H](C)CO)C(=O)c2cccc(NS(=O)(=O)c3cccs3)c2O[C@@H]1CN(C)S(=O)(=O)c1ccccc1,-12,nt,nt,nt,nt
Brc1ccc(CN2CCCCCC2)cc1,nt,0,i,-4,96
Cc1ccc(OC2=NS(=O)(=O)c3ccccc32)cc1,nt,0,+,5,83
COc1cc(NC(=O)CCc2nnc3ccc(N4CCCCC4)nn23)cc(OC)c1OC,-4,5,+,7,98
CN1c2ccc(-c3ccccc3F)cc2[C@H]2[C@H](CCN2S(=O)(=O)c2ccc(F)cc2)[C@@H]1CO,0,nt,nt,nt,nt
NNC(=O)c1ccc2nc(-c3ccc(Br)cc3)cn2c1,nt,116*,i,9,97
Cc1ccc(-c2nn3c(C)nnc3c3ccccc23)cc1S(=O)(=O)NCCO,nt,12,i,0,106
O=C(C[C@H]1C=C[C@@H](NC(=O)C2CCOCC2)[C@H](CO)O1)NCc1ccncc1,-6,nt,nt,nt,nt
Cn1nc(C(F)(F)F)c(/C=N/OC(=O)c2ccccc2)c1SCc1ccc(Cl)cc1,-7,73*,i,-9,93
CC1=CCC(C(=O)O)C(C(=O)Nc2nc3ccc(S(C)(=O)=O)cc3s2)C1 (stereo unspecified),3,1,+,4,103
